Here are results for 44 molecules from paper PMC4552634, “A New Set of Chemical Starting Points with Plasmodium falciparum Transmission-Blocking Potential for Antimalarial Drug Discovery” (PLoS ONE, 2015).

Hit rate of the full screen: of about 13,000 compounds, about 3,200 (25%) showed an effect of 50% or more. This is one part of the list.

The subject of this test is P. falciparum stage V gametocytes. Details: BacTiter-Glo ATP luminescence viability of purified stage V gametocytes in 384-well plates, per cent inhibition versus DMSO. To be noted: 48 h, 5 µM; inhibitor.
With `CN1CCN(CCCN(Cc2cccc(-c3ccc(CNC4CCCC4)cc3)c2)C(=O)CCC2CCCC2)CC1` [TCMDC-140750], the “% Inhibition” value is given as 98.64%. As for `O=C(Nc1ccc(OC2CCN(Cc3ccco3)CC2)c(Cl)c1)c1ccc2ncccc2c1` [TCMDC-133984], the “% Inhibition” value was determined as 86.08%. `Nc1c2c(nc3ccc(NC(=O)c4ccccc4)cc13)CCCC2` [TCMDC-139043]: the “% Inhibition” value is reported as 28.63%. As to `Cc1cnc(CN(Cc2ccc(-c3ccc(CNCCc4ccc(S(C)(=O)=O)cc4)cn3)cc2)C(=O)c2nn(-c3ccccc3)nc2C)cn1` [TCMDC-141522], the “% Inhibition” value is on record as -18.48%. Consider `O=C(CC1SC(N2N=C(c3cccs3)CC2c2ccccc2)=NC1=O)Nc1ccc(Cl)cc1` (centres unmarked) [TCMDC-124762], for which the “% Inhibition” value stood at 14.18%.

For the molecule `O=C1Nc2cccc3c2C1(CCCCCN1CC=C(c2c[nH]c4ccccc24)CC1)CCC3` (stereo not drawn) [TCMDC-140570], the “% Inhibition” value is reported as 20.32%.

For the molecule `O=C(Nc1ccc(Cl)c(Cl)c1)C1CCC(=O)N1[C@@H](Cc1ccccc1)C(=O)NCCc1ccc(Cl)cc1` (some centres unmarked) [TCMDC-141411], the “% Inhibition” value was determined as 6.201%.

As to `O=S(=O)(Nc1ccc(CCN2CCCCC2CCN2CCCC2)cc1)c1ccc(-c2ccccc2)cc1` (centres unmarked) [TCMDC-134095], the “% Inhibition” value amounted to 70.29%. As to `CC(C)C[C@H](Nc1ccnc(NCC2CCCCC2)n1)C(=O)Nc1ccccc1` [TCMDC-134714], the “% Inhibition” value was -42.51%.

With `O=C(Nc1ccccc1N1CCOCC1)c1ncoc1-c1ccccc1C(F)(F)F` [TCMDC-123538], the “% Inhibition” value was determined as -21.73%. The figure for `COc1ccc2nccc([C@@H](O)CN3CCC(NCc4ccc5c(c4)NC(=O)C(C)S5)CC3)c2c1` (some centres unmarked) [TCMDC-141222] is 79.58%.

`CO/C(=C\C=C\c1cc2cc(Cl)c(Cl)cc2[nH]1)C(=O)NCCCN1CCN(c2cccc(O)c2)CC1` [TCMDC-139248]: the “% Inhibition” value is listed as 6.724%. The figure for `CC(C)(C)OC(=O)N(Cc1cc(-n2nnnc2C(F)(F)F)ccc1O)[C@H]1CCCN(C(=O)OC(C)(C)C)[C@H]1c1ccccc1` [TCMDC-132022] is -21.48%; for `Cc1ccc(Cn2ncc(N3CC(C)NC(C)C3)c(Cl)c2=O)cc1NC(=O)Nc1ccc(-c2ccccc2)cc1` (centres unmarked) [TCMDC-141937] it is 14.65%.

As for `CN(C)CC1c2[nH]c3ccccc3c2CCN1C(=O)Nc1ccc(Cl)c(Cl)c1` (stereo not drawn) [TCMDC-139004], the “% Inhibition” value is recorded as 3.866%. The figure for `O=C(Nc1ccc(OC2CCN(Cc3ccccc3)C2)c(Cl)c1)c1cccs1` (centres unmarked) [TCMDC-133970] is 30.53%; for `CCc1c(CCNCCCCCCNCCc2ccc(Br)cc2)ccc(OC)c1OC` [TCMDC-132045] it is 110%; for `CC(C)Cn1c(Sc2ccc(C#N)c([N+](=O)[O-])c2)nnc1-c1ccc(N(C)C)cc1` [TCMDC-135612] it is 35.05%.

Consider `Clc1cc(Cl)cc(Nc2ccnc(Nc3cc(Cl)cc(Cl)c3)n2)c1` [TCMDC-134277], for which the “% Inhibition” value worked out at -19.19%. The same measure for `CCc1c[nH]c2c(N3CCCC3=O)cc(C(=O)N[C@@H](Cc3ccccc3)[C@H](O)CNC(C)(C)c3cccc(OC)c3)cc12` [TCMDC-134404]: 44.35%.

Turning to `CCSc1nnc(C2CCCN(CC(=O)Nc3cc(C(F)(F)F)ccc3Cl)C2)n1CC` (centres unmarked) [TCMDC-123540], the “% Inhibition” value is reported as 7.83%. In the case of `COc1cc(C(C)C)ccc1C1CCN(CCCCNC(=O)c2ccc(NC(=O)c3ccc(Cl)cc3)cc2)CC1` [TCMDC-138403], the “% Inhibition” value is reported as 115.5%. The same measure for `Cc1ccc(C(=O)NCC2CCN(c3ccc(C(F)(F)F)cc3NC(=O)c3ccco3)CC2)cn1` [TCMDC-134179]: 52.48%; for `CN1CCCC1CCNCc1cccc(-c2cnc(N(C)C3CCCCC3)nc2)c1` (stereo not drawn) [TCMDC-133141]: 75.89%. The figure for `CCNC(=O)N[C@@H]1CN[C@@H](C#Cc2cc3c(Nc4ccc(OCc5cccc(F)c5)c(Cl)c4)ncnc3s2)C1` [TCMDC-135409] is -11.09%; for `Cc1cc(N(C)C2CCN(C)CC2)nc(Nc2ccc(Cl)cc2)n1` [TCMDC-132418] it is 22.03%.

`CC(C)CCN1CCC(Oc2ccc(NC(=O)c3ccc(F)cc3)cc2Cl)CC1` [TCMDC-133978]: the “% Inhibition” value was 33.54%. The same measure for `CCN(CC)CCN(Cc1ccc(-c2ccc(C(F)(F)F)cc2)cc1)C(=O)Cn1c(CCc2cccc(F)c2F)nc(=O)c2ccc(C(F)(F)F)cc21` [TCMDC-141071]: 34.24%; for `COc1cc2c(cc1OC)-c1cc(=Nc3c(C)cc(C)cc3C)n(C)c(=O)n1CC2` [TCMDC-125545]: 16.19%. The same measure for `COc1ccc(Nc2nccc(N3CCC(NC(=O)c4cccc(NC(C)=O)c4)C3)n2)cc1` (centres unmarked) [TCMDC-133611]: -20.16%; for `CN=C(N)c1ccc(NC(=O)Nc2ccc(C(N)=NC)cc2)cc1` [TCMDC-137211]: 3.891%; for `CCN(CC)c1nc(Nc2cc(C)ccc2C)nc(Nc2ccccc2O)n1` [TCMDC-125766]: -38.82%. The figure for `COc1ccc2ccc(F)c(CCN3CCC(NCc4cc5c(cn4)OCCO5)CC3)c2n1` [TCMDC-136226] is 1.241%; for `C=CCn1c(Cc2ccccc2)nnc1Sc1ccc(C#N)c([N+](=O)[O-])c1` [TCMDC-135614] it is 45.02%; for `O=C1CSc2ccc(CNC3CCN(CCc4c(F)cnc5ccc(F)cc45)CC3)nc2N1` [TCMDC-135095] it is -0.4072%. With `Cc1ccc(N2CCN(CCCCNC(=O)c3ccc(NC(=O)c4ccc(Cl)cc4)cc3)CC2)c(C)c1` [TCMDC-138507], the “% Inhibition” value was 8.523%. On to `COc1ccc(CNC2Cc3ccccc3C2)cc1-c1ccc(S(=O)(=O)NCc2cccnc2)s1` [TCMDC-132260], for which the “% Inhibition” value is listed as 33.12%. The same measure for `CCCOc1cc(O)c(-c2n[nH]c(C)c2Oc2ccccc2)cc1CC` [TCMDC-125714]: -75.18%. Regarding `COc1cccc(Nc2nc(NCCO)c3ccccc3n2)c1.Cl` [TCMDC-124573], the “% Inhibition” value was 23.38%. As to `CC(C)(C(=O)NCCC1CCN(CCCCCNC(=O)/C=C/c2ccc(Cl)c(Cl)c2)CC1)c1ccc(Cl)cc1` [TCMDC-140002], the “% Inhibition” value came out at 52.94%. In the case of `O=C(NC1CCN(c2ccnc3ccccc23)C1)c1ccc(OC(F)(F)F)cc1` (stereo not drawn) [TCMDC-133582], the “% Inhibition” value is on record as -7.681%. Regarding `Oc1ccc2nc(NCCCc3ccccc3)nc(NCCc3ccccc3)c2c1` [TCMDC-138406], the “% Inhibition” value came to 91.92%. Take `O=C(c1cccs1)N(Cc1cccc(-c2ccc(CNCCc3ccccc3)cc2)c1)C1CCN(Cc2ccccc2)CC1` [TCMDC-140566]: the “% Inhibition” value is 66.5%. On to `COc1ccccc1N1CCN(C(C(=O)NCc2ccc3c(c2)OCO3)c2ccc(C)cc2)CC1` (stereo not drawn) [TCMDC-135503], for which the “% Inhibition” value came out at -4.748%.
